In the library only some 21% were active in any assay of this set; here they are far more common.
CYP2C9 inhib = blockers of cytochrome P450 2C9 activity – biochemical, luminescence, ADME assay, primary screen | CYP2C9 Supersomes, luciferin-H conversion | inhibition, % at 5 µM | actives 20% (n = 96,000) | P11712;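 active = blocking of liver enzyme CYP2C9 beyond about 50% at 5 µM, limit read from the data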
Target sequence (P11712 whole entry, looked up): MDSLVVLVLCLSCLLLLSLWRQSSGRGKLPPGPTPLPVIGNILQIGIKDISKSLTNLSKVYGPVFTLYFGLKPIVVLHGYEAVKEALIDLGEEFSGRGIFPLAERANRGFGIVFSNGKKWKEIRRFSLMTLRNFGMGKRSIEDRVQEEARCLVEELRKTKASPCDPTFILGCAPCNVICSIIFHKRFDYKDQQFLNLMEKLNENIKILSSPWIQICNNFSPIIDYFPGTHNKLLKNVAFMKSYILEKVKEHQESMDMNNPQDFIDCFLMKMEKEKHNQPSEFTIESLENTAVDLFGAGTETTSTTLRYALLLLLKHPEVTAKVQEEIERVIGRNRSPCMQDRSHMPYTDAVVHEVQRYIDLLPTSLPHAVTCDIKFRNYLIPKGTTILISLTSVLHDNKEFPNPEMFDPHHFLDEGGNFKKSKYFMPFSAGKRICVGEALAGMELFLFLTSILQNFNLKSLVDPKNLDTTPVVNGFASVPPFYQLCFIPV
MRP reversal = reversal of MRP1-mediated doxorubicin resistance, primary screen, H69AR cells, doxorubicin co-treatment. H69AR cells + 2 uM doxorubicin, CellTiter-Glo, 72 h. differential viability (reversal), % at 10 µM. actives 0.04% (n = 85,000). AID 602, 2007;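 active = viability drop by adding the cancer drug above about 55%, with treated viability meeting a 40% cutoff, limit read from the data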;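 also: viability without doxorubicin minus viability with 2 µM doxorubicin for each compound; larger differential means the compound sensitizes cells more to doxorubicin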
MRP1 act = H69AR viability gain despite doxorubicin, primary screen, MRP-1 activator project, H69AR cells, CellTiter-Glo; viability rescue; viability increase, % at 10 µM; actives 0.61% (n = 140,000); AID 799, 2007;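 active = viability gain under doxorubicin at or above a set limit, the compound median plus 3 SD, cut at about 4.7% in these data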;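 also: MRP-1 overexpressing cells given doxorubicin 25 µM after compound pretreatment; 18-22 h compound pretreatment then 72 h with doxorubicin before readout; 0% = doxorubicin-only wells and 100% = vehicle-treated cells without doxorubicin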
CYP2C19 inhib = blockers of cytochrome P450 2C19 activity – biochemical, luminescence, ADME assay, primary screen; P33261; CYP2C19 Supersomes, luciferin-H EGE luminescence, 30 min; inhibition, % at 5 µM; actives 21% (n = 96,000); AID 778, 2007;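 active = CYP2C19 inhibition above a set limit at 5 µM in the primary screen, cut at about 50% in these data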;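 also: plate controls were negative control wells for no effect and 2.5 mM tranylcypromine positive control for full effect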
CYP2C19 activ = human CYP2C19 activators, primary screen, biochemical, luminescence | Cytochrome P450 2C19 (Homo sapiens), P33261 | 96,000 tested, under 10 active | activation factor at 5 µM | recombinant CYP2C19, luciferin-H EGE luminescence; stronger effect = higher value; 0 = fully inhibited enzyme, 1 = untreated enzyme | AID 1025, 2008;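 active = activation factor of at least 2 at 5 µM in the primary screen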;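 also: 0 = wells with 2.5 mM tranylcypromine and 1 = vehicle-only wells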
CYP2C9 act = human CYP2C9 activators, primary screen, biochemical, luminescence; Cytochrome P450 2C9 (Homo sapiens), P11712; recombinant CYP2C9, luciferin-H conversion; stronger effect = higher value; factor 1 = untreated enzyme, 0 = blocked; activation factor at 5 µM; actives 1.4% (n = 96,000); AID 1024, 2008;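 active = activation factor of 2 or more for CYP2C9 at a 5 µM dose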;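 also: 0 = sulfaphenazole-blocked wells and 1 = vehicle-only wells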
Starred values were filed as active, the others as inactive; x = not tested or not shown.

SMILES | CYP2C9 inhib | MRP reversal | MRP1 act | CYP2C19 inhib | CYP2C19 activ | CYP2C9 act
CCn1nc(C(=O)NCCc2ccc(S(N)(=O)=O)cc2)c2ccccc2c1=O | 4 | 12 | -4 | -14 | 1.1 | 1
CN(C)S(=O)(=O)N1CCc2ccccc2C1 | -136 | 6 | -2 | 66* | 0.3 | 2.4*
CCCCCCC1CCC(c2nc(-c3ccncc3)no2)CC1 (stereo unspecified) | 63* | 22 | 2 | 89* | 0.1 | 0.4
COc1ccc(NC(=O)CSc2nnc(C)n2Cc2ccccc2)cc1 | 8 | 2 | -4 | 30 | 0.7 | 0.9
Cc1ccc(-n2c(Cc3cccs3)nnc2SCC(N)=O)cc1 | -1 | 16 | -1 | 56* | 0.4 | 1
CC(OC(=O)Cn1c(C(F)(F)F)nc2ccccc21)C(=O)N1CCCc2ccccc21 (stereo unspecified) | 52* | 1 | -1 | 17 | 0.8 | 0.5
Cc1cc(C)n(-c2ccc(C(=O)Nc3cc(S(=O)(=O)N(C)C)ccc3Cl)cc2)n1 | x | x | 3 | x | x | x
CSC1=N/C(=C\c2ccccc2F)C(=O)S1 | 4 | 5 | -2 | 63* | 0.4 | 1
CCn1c(C(=O)NCCCN2CCc3ccccc3C2)cc2sccc21 | 7 | 0 | -4 | 64* | 0.4 | 0.9
O=C(NNC1=C(C(=O)C(F)(F)F)CCC1)c1ccc(Br)cc1 | 69* | -28 | 4 | 7 | 0.9 | 0.3
Cc1ccc(NC(=O)c2cc([N+](=O)[O-])ccc2NCc2cccnc2)cc1Cl | 92* | x | 0 | 85* | 0.2 | 0.1
Cc1ccc(N(CC(O)Cn2c3ccccc3c3ccccc32)S(C)(=O)=O)c(C)c1 (stereo unspecified) | 6 | -18 | -6 | 8 | 0.9 | 0.9
COc1cccc(CN(C(=O)Cc2c[nH]c3ccccc23)C(C(=O)NC2CCCCC2)c2cccs2)c1 (stereo unspecified) | 98* | x | -5 | 94* | 0.1 | 0
O=C(Nc1c(F)c(F)c(F)c(F)c1F)NC1CCCCC1 | -3 | 16 | -1 | 34 | 0.7 | 1
N#C/C(=C\Nc1ccccc1O)c1nc2ccccc2o1 | x | x | -5 | x | x | x
CSc1nsc(SCC(=O)N2CCN(c3ccccc3)CC2)n1 | 76* | 13 | -2 | 73* | 0.3 | 0.2
CCOC(=O)N1CCC(Nc2nc3ccccc3nc2NS(=O)(=O)c2ccc(Cl)cc2)CC1 | 95* | x | -1 | 19 | 0.8 | 0.1
CCCCOc1ccc(C(=O)Nn2cnnc2)cc1 | 93* | 14 | 0 | 93* | 0.1 | 0.1
CCC(=O)c1ccccc1OCCCn1cncn1 | 31 | -7 | 0 | 90* | 0.1 | 0.7
Nn1c(SCC(=O)Nc2ccc3c(c2)OCO3)nnc1-c1ccc(Cl)cc1 | 4 | x | -4 | -13 | 1.1 | 1
CCOC(=O)CSc1nc(CC)nc2ccccc12 | 17 | 7 | -4 | 45 | 0.6 | 0.8
CCC(c1nnc(SCC(=O)Nc2ccc(Cl)cc2C(F)(F)F)n1C1CCCCC1)N(C)C (stereo unspecified) | x | x | -1 | x | x | x
O=C(Nc1ccc2c(c1)OCO2)c1ccc(Br)c(S(=O)(=O)N2CCCC2)c1 | x | -22 | -3 | x | x | x
Cc1ccc2oc(=O)c3cnn(CC(=O)NCCN(C)C)c3c2c1 | x | -2 | -1 | x | x | x
COC(=O)CC1=C(C)C(=O)CC2C(C)(C)CCCC12C (stereo unspecified) | 17 | 8 | 0 | 57* | 0.4 | 0.8
CCn1c(Cc2ccccc2)nnc1SCC(=O)Nc1nnc(-c2ccccc2)s1 | 30 | 4 | -2 | 48 | 0.5 | 0.7
